The list is not random: actives were taken first. Their share in the collection is about 22%.
CYP2C19 act – human CYP2C19 activators, primary screen, biochemical, luminescence. recombinant CYP2C19, luciferin-H EGE luminescence; active compounds read high; 0 = fully inhibited enzyme, 1 = untreated enzyme. activation factor at 5 µM. 96,000 tested, under 10 active;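 active = activation factor of at least 2 at 5 µM in the primary screen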;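 also: 0 = wells with 2.5 mM tranylcypromine and 1 = vehicle-only wells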
CYP2C19 inhib – blockers of cytochrome P450 2C19 activity – biochemical, luminescence, ADME assay, primary screen. inhibition, % at 5 µM. P33261. hit rate 21% among 96,000. CYP2C19 Supersomes, luciferin-H EGE luminescence, 30 min;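 active = CYP2C19 inhibition above a set limit at 5 µM in the primary screen, cut at about 50% in these data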;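 also: plate controls were negative control wells for no effect and 2.5 mM tranylcypromine positive control for full effect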
E-sel TNF inh – E-selectin induction blockers in HUVEC – imaging, immunofluorescence, high content, primary screen | HUVEC TNFa-induced E-selectin immunofluorescence | inhibition, % at 2 µM | hit rate 0.71% among 120,000;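 active = inhibition above the batch mean plus 3 SD, and confirmed as a hit on visual image review, cut at about 43% in these data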;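 also: 0% = TNF-stimulated DMSO wells and 100% = unstimulated control wells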
F-actin modifier – modifiers of F-actin cytoskeleton organization, primary screen, imaging, HUVEC, phalloidin staining, high-content imaging; hit rate 0.18% among 91,000; AID 836, 2007; HUVEC TNFa F-actin phalloidin imaging; inhibition, % at 2 µM;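 active = inhibition above the batch mean plus 3 SD and confirmed as a hit by visual image inspection, cut at about 30% in these data, passing the limit was not always enough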
CYP2C9 inhib – blockers of cytochrome P450 2C9 activity – biochemical, luminescence, ADME assay, primary screen; P11712; CYP2C9 Supersomes, luciferin-H conversion; inhibition, % at 5 µM; hit rate 20% among 96,000; AID 777, 2007;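 active = blocking of liver enzyme CYP2C9 beyond about 50% at 5 µM, limit read from the data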
Target sequence (P11712 whole entry, looked up): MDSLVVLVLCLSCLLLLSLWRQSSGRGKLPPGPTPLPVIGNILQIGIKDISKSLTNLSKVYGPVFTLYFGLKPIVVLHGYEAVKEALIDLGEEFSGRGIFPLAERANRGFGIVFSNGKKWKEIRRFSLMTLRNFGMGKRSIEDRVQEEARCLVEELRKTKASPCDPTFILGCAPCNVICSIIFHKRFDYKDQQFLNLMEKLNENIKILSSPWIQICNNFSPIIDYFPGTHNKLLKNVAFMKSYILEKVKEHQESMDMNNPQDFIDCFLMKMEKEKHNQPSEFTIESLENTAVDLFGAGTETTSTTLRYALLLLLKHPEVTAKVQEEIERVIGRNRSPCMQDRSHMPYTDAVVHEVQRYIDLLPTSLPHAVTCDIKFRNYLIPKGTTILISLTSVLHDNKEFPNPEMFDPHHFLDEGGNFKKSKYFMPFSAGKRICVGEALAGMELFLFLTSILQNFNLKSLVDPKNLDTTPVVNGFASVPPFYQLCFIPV
CYP2C9 activ – human CYP2C9 activators, primary screen, biochemical, luminescence; Cytochrome P450 2C9 (Homo sapiens), P11712; recombinant CYP2C9, luciferin-H conversion; active compounds read high; factor 1 = untreated enzyme, 0 = blocked; activation factor at 5 µM; hit rate 1.4% among 96,000;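 active = activation factor of 2 or more for CYP2C9 at a 5 µM dose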;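 also: 0 = sulfaphenazole-blocked wells and 1 = vehicle-only wells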
An asterisk follows results filed as active; nt = no result given.

SMILES	CYP2C19 act	CYP2C19 inhib	E-sel TNF inh	F-actin modifier	CYP2C9 inhib	CYP2C9 activ
CC(C)C(c1nnnn1Cc1ccc2c(c1)OCO2)N1CCN(C)CC1 (stereo not drawn)	nt	nt	42*	-9	nt	nt
O=C(NC(Cc1ccccc1)C(=O)O)/C(=C/c1ccccc1)NC(=O)c1ccccc1 (stereo not drawn)	nt	nt	-28	nt	nt	nt
Nc1c(Nc2ccccc2)c2ccccc2oc1=O	0.1	95*	-12	8	80*	0.2
Cc1cc(N(C)C)c(C#N)c(N2CCOCC2)n1	1	-4	nt	-31	-17	1.2
O=C(c1ccccc1)N1CCN(c2ccccc2F)CC1	0.1	93*	71*	3	66*	0.3
CCOC(=O)c1cnc2c(C)cccc2c1NCCc1ccc(OC)c(OC)c1	0	97*	-12	48	90*	0.1
c1ccc(-c2nnc(CN3CCCc4ccccc43)o2)cc1	0.2	78*	1	nt	76*	0.2
C=CCn1c(SCCC#N)nnc1-c1ccncc1	0.4	55*	-17	nt	9	0.9
CN1C(=O)CSc2ccc(NC(=O)NCCC3=CCCCC3)cc21	0.8	25	-17	9	28	0.7
COc1ccc(N2CCN(C(=O)c3ccc(Cl)c(S(=O)(=O)N4CCCC4)c3)CC2)cc1	nt	nt	-5	nt	nt	nt
CS(=O)(=O)c1ccccc1-c1nc(-c2ccc(C(F)(F)F)cc2)no1	1	5	-3	-14	-208	3.1*
COc1ccc(S(=O)(=O)Nc2ccc3c(c2)OCCO3)cc1Cl	0	99*	2	-10	93*	0.1
O=C1C(=O)N(Cc2ccco2)C(c2cccc(Cl)c2)/C1=C(\O)c1ccc2c(c1)OCCO2 (stereo not drawn)	nt	nt	-15	nt	nt	nt
CNc1cc(CS(=O)c2ccccc2)nc(-c2ccccc2)n1 (stereo not drawn)	0.1	93*	2	16	3	1
CCOc1cc(C(=O)NCc2ccc(-c3nc4ccccc4o3)cc2)cc(OCC)c1OCC	0.9	13	66*	1	12	0.9
COc1ccc(-n2c(C)nc3cc(C(=O)N4CCOCC4)ccc32)cc1	0.8	18	-4	-10	17	0.8
OC(COc1ccc2ccccc2c1)CN1CCN(c2ccc(F)cc2)CC1 (stereo not drawn)	0.5	51*	-45	nt	-2	1
Cc1ccc(O)c(-c2cc(-c3cccc(Br)c3)n[nH]2)c1	nt	nt	-6	nt	nt	nt
CC(C)CC(=O)NS(=O)(=O)c1ccc(N)cc1	nt	nt	15	-1	nt	nt
COCCCN(C(=O)c1ccco1)c1nc(-c2cc(OC)ccc2OC)cs1	0.5	50	4	0	76*	0.2
CCN(CC)C(=O)CSc1ncnc2sc(-c3ccccc3)cc12	0	97*	17	8	93*	0.1
Cc1ccccc1-c1noc(-c2ccccc2C(=O)N2CCCC2)n1	0.4	63*	6	37	84*	0.2
CCOC(=O)C1=C(C)NC(=O)NC1/C=C/c1ccccc1 (stereo not drawn)	0.8	24	1	42	25	0.8
COc1ccc(NC(=O)CSC2=C(C#N)C(c3ccco3)C(C(=O)Nc3nc4ccccc4s3)=C(C)N2)cc1 (stereo not drawn)	nt	nt	-1	6	nt	nt
O=c1[nH]c2cc(Cl)cc(Cl)c2[nH]c1=O	0.9	6	35	-4	8	0.9
SMILES	CYP2C19 act	CYP2C19 inhib	E-sel TNF inh	F-actin modifier	CYP2C9 inhib	CYP2C9 activ
COc1ccc(Br)cc1C(=O)Nc1ccc(O)cc1	0.5	46	-11	10	-205	3.1*
Clc1cccc(-c2cc3nc4c(c(N5CCOCC5)n3n2)CCCC4)c1	0.3	70*	nt	nt	89*	0.1
Brc1ccc(-c2nc(-c3cccnc3)no2)o1	0.1	85*	nt	2	47	0.5
CC(C)Cn1c(=O)c2c(nc3n2CCCN3CCc2ccccc2)n(C)c1=O	0.1	85*	29	10	93*	0.1
CC(C)(C)c1ccc(C(=O)NNC(=O)c2ccccc2Br)cc1	1.1	-10	-5	6	-5	1.1
CCCC/C(O)=C1\C(=O)CC(C)(C)CC1=Nc1ccc(OC)cc1	0.4	57*	14	-1	44	0.6
CCCn1c(CC)nc([N+](=O)[O-])c1Sc1ccc(F)cc1	0.6	39	-13	10	-3	1
COc1ccccc1S(=O)(=O)Cc1ccc(C(=O)NCCN(C)C)o1	nt	nt	-4	22	nt	nt
CN(CCCCCNC(=O)/C=N/O)Cc1ccccc1	nt	nt	-69	nt	nt	nt
O=C1NC(=O)C(c2cn(-c3ccccc3)nc2-c2ccc(F)cc2)N1 (stereo not drawn)	0.8	21	-36	-6	94*	0.1
CCOC(=O)c1c(C)oc2ccc(NS(=O)(=O)c3cccs3)cc12	0.4	64*	-6	-24	79*	0.2
O=C(CSc1nnc2scc(-c3ccccc3)n12)NCC1CCCO1 (stereo not drawn)	0.9	15	-4	30	-10	1.1
COCCCNCCCOc1ccc(C(C)(C)c2ccccc2)cc1	nt	nt	-29	nt	nt	nt
CCOc1ccc(CNC(=O)C2CCN(S(=O)(=O)CC)CC2)cc1OC	1.1	-7	13	10	-4	1
COc1ccc(-c2cc3ccccc3oc2=O)cc1NC(=S)NC(=O)c1ccc2c(c1)OCCO2	1.1	-14	-4	-35	1	1
Cc1ccc(-c2nnc(N3CCCCC3)c3ccccc23)cc1S(=O)(=O)N1CCN(C)CC1	0.9	15	-4	-4	58*	0.4
COc1ccc(N2CC(C(=O)NCCC3=CCCCC3)CC2=O)cc1 (stereo not drawn)	0.7	29	nt	3	11	0.9
CCN=C1SC(CC(=O)NCCc2ccc(OC)cc2)C(=O)N1CC (stereo not drawn)	0.5	48	-11	3	51*	0.5
CCOC(=O)c1[nH]c(C)c(C(=O)N2CCN(C(=O)c3ccco3)CC2)c1C	nt	nt	-16	-9	nt	nt
C[C@@]12CC(=O)NC1N(C(=O)c1cccc(C(F)(F)F)c1)C(c1ccccc1O)C2 (stereo partly drawn)	0.4	56*	10	7	69*	0.3
CCCC(=O)N1CCN(c2ccc(NC(=O)c3cccs3)cc2Cl)CC1	nt	nt	18	nt	nt	nt
O=C(c1ccc(C#CC2(O)CCCCC2)cc1)N1CCN(C(c2ccccc2)c2ccccc2)CC1	0.6	39	-8	21	68*	0.3
Oc1c(C(c2ccco2)N2CCN(C(c3ccccc3)c3ccccc3)CC2)sc2ncnn12 (stereo not drawn)	0	95*	nt	1	94*	0.1
COc1ccc(OC)c(NC(=O)CSC2=C(C#N)C(c3ccco3)C3=C(CCCC3=O)N2)c1 (stereo not drawn)	0.2	84*	-34	nt	86*	0.1
